Screens deposited in PubChem BioAssay by National Center for Advancing Translational Sciences (NCATS).
D2 ag-1 = agonists of human D2 dopamine receptor (beta-arrestin) | P14416 | DiscoveRx PathHunter D2 beta-arrestin, luminescence, 90 min; 100% = 57 uM dopamine signal | activation, % (test concentration not listed) | actives 0.084% (n = 360,000); in the data active = activation above about 40%; inconclusive = between about 15% and that limit
Target sequence (P14416 whole entry, looked up): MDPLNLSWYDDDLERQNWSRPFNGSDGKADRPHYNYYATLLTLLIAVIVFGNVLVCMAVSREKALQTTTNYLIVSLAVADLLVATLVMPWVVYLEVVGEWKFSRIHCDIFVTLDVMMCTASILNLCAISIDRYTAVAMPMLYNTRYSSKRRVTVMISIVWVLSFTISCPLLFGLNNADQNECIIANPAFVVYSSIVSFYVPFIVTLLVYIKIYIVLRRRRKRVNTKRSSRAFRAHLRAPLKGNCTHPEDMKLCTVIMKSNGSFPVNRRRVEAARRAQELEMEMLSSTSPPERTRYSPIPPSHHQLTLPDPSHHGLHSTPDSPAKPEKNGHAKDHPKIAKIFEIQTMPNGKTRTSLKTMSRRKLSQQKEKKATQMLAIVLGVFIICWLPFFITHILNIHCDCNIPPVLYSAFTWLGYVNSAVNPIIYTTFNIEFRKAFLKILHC
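Agonist mode: compounds alone added to overnight-plated D2 PathHunter cells for 90 min at 37 C, with 57 uM final dopamine (EC100) defining full response. Beta-arrestin recruitment detected by chemiluminescent reagent, read after 1 h at ambient temperature.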
D2 PAM-1 = positive allosteric modulators of human D2 dopamine receptor; P14416; DiscoveRx D2 beta-arrestin cells, luminescence, 90 min; 100% = 57 uM dopamine signal; potentiation, % (concentration not given with the values); actives 0.23% (n = 360,000); AID 624464; in the data active = potentiation above about 50%; inconclusive = mostly about 30% to 49%
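PathHunter beta-arrestin assay in DiscoveRx D2 cells. Compounds were added with an EC20 of dopamine (50 nM final) for 90 min at 37 deg C. Luminescence was read 1 h after detection reagent, with 57 uM dopamine as the EC100 control.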
D2 antag = antagonists of human D2 dopamine receptor | P14416 | HEK293 TREx D2 cells, calcium flux, dopamine EC80 | AID 485344 | actives 2% (n = 340,000) | inhibition, % at 10 µM; in the data active = inhibition above about 30%; inactive = below that, where a call was filed; note: 0% is about no effect
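Dopamine at EC80 is the agonist stimulus; test compounds precede it by 180 s. Calcium flux read kinetically in a force-coupled, inducible HEK293 T-REx D2 cell line.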
D2 ag-2 = agonists of human D2 dopamine receptor; HEK293 T-REx D2 cells, calcium flux agonist mode; P14416; actives 0.53% (n = 340,000); activation, % at 2 µM; AID 485358;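 active = activation over 3 SD above normal in the single-dose calcium agonist read, cut at about 30% in these data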; note: 0% is about no effect
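HEK293 Trex D2 cells, tetracycline-induced, o/n 30 C 5% CO2; no-wash Ca dye, RT 30–90 min; 10-cycle baseline, 23 nl cpd added, kinetic Ca read 180 s; agonist hits = positive Ca response.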
D2 PAM-2 = positive allosteric modulators of human D2 dopamine receptor | HEK293 T-REx D2, calcium flux, EC20 dopamine potentiation | potentiation, % at 10 µM | P14416 | actives 0.34% (n = 340,000);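 active = potentiation over 3 SD above the plate norm, cut at about 30% in these data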; note: 0% is about no effect
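Using a no-wash calcium dye in inducible, force-coupled HEK293 Trex cells expressing D2, we tracked fluorescence each second for 180 s after compound, then for 180 s after EC20 dopamine to detect augmented signalling.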
The depositor's hits bear a star; ! = not active in a repeat. Hits are enriched below; roughly 2.4% of the tested compounds scored in any of these assays.

How did Cc1cc(C)c(S(=O)(=O)Nc2ccc(-c3ccc(N4CCCCC4)nn3)cc2)c(C)c1 do in these assays?
D2 ag-2: 1; D2 PAM-2: -4

What do the screens show for `Cc1ccc(-n2ncc(C(=O)NCCc3ccsc3)c2C2CCN(C(=O)OC(C)(C)C)CC2)c(C)c1`?
D2 ag-2: 1; D2 PAM-2: -3

Results for COc1ccc(NC(=O)CCS(=O)(=O)c2nc(-c3ccc4c(c3)OCO4)cc(C(F)(F)F)n2)cc1 ?
D2 ag-2: 1; D2 PAM-2: 6

Results for CCC(C)NC(=O)Cn1cc(S(=O)(=O)N2CCCC2)c(S(=O)(=O)N2CCCC2)c1 (centres undefined) ?
D2 ag-1: -5; D2 PAM-1: 1; D2 antag: 9; D2 ag-2: -1; D2 PAM-2: -3

Results for CCN1CCN(c2ccc(S(=O)(=O)N3CCOCC3)cc2NC(=O)CCOc2ccccc2)CC1 ?
D2 ag-1: -4; D2 PAM-1: -27; D2 antag: 32*; D2 ag-2: 1; D2 PAM-2: -18

What do the screens show for `CC(=O)Nc1ccc(S(=O)(=O)Nc2c(C)n(C)n(-c3ccccc3)c2=O)cc1`?
D2 ag-1: -2; D2 PAM-1: -9; D2 antag: 0; D2 ag-2: -1; D2 PAM-2: 2

What do the screens show for `CC1(c2ccc3noc(-c4ccccc4)c3c2)OCCO1`?
D2 ag-1: 14; D2 PAM-1: 58*; D2 antag: -12; D2 ag-2: -1; D2 PAM-2: 16

How did COc1cccc(NC(=O)CN(C)C(=O)CC(NC(=O)c2ccccc2Cl)c2ccccc2)c1 (centres undefined) do in these assays?
D2 ag-1: -1; D2 PAM-1: -5; D2 antag: 32*; D2 ag-2: 0; D2 PAM-2: -22

How did COc1ccc(-c2cc3ccccc3oc2=O)cc1NC(=O)c1ccc([N+](=O)[O-])o1 do in these assays?
D2 ag-1: 11; D2 PAM-1: 101*; D2 antag: -13; D2 ag-2: 0; D2 PAM-2: -6

Results for O=C(CCS(=O)(=O)c1cccc2nsnc12)N1CCN(Cc2ccc3c(c2)OCO3)CC1 ?
D2 ag-1: -1; D2 PAM-1: -7; D2 antag: 1; D2 ag-2: 36*; D2 PAM-2: -4

What do the screens show for `COc1ccc(NS(=O)(=O)c2cc(NC(=O)CCNC(C)=O)ccc2N2CCCCC2)cc1`?
D2 ag-1: 2; D2 PAM-1: -2; D2 antag: 37*; D2 ag-2: 0; D2 PAM-2: 4

How did CCOC(=O)C1(CCOc2ccccc2)CCN(Cc2cccc(-n3cccn3)c2)CC1 do in these assays?
D2 ag-1: 6; D2 PAM-1: -19; D2 antag: -1; D2 ag-2: 0; D2 PAM-2: -20

Results for N/C(=N\OC(=O)c1ccc(F)cc1)c1ccccc1 ?
D2 ag-1: inconclusive; D2 PAM-1: 72*; D2 antag: 5; D2 ag-2: -1; D2 PAM-2: -9

What do the screens show for `CCn1cc2nc(SCc3cc(C)ccc3C)n(CCc3ccccc3)c(=O)c2n1`?
D2 ag-2: 1; D2 PAM-2: 4

Results for CC(=O)c1c(C)[nH]c(C(=O)COC(=O)C2CC2)c1C ?
D2 ag-1: 2; D2 PAM-1: 1; D2 antag: 32*; D2 ag-2: -3; D2 PAM-2: -1

What do the screens show for `CC(CCN1CCOCC1)c1ccccc1` (centres undefined)?
D2 ag-1: -2; D2 PAM-1: -2; D2 antag: 1; D2 ag-2: 0; D2 PAM-2: 1

Results for C=CCc1ccc(OCCCNC2CCCC2)c(OC)c1 ?
D2 ag-1: 1; D2 PAM-1: -5

How did Cc1cc(C)cc(N2CC(C(=O)OCC(=O)Nc3cc(C)on3)CC2=O)c1 (centres undefined) do in these assays?
D2 ag-1: -4; D2 PAM-1: -5; D2 antag: 15; D2 ag-2: -1; D2 PAM-2: 41*

How did CCN1CCN(c2ccc(S(=O)(=O)N3CCCCC3)cc2NC(=O)c2ccc([N+](=O)[O-])s2)CC1 do in these assays?
D2 ag-1: inconclusive; D2 PAM-1: 74*; D2 antag: 10; D2 ag-2: 1; D2 PAM-2: 1
